From PubChem BioAssay (EPA / NIEHS) come the findings set out here.

Test [1] has as its target Oxysterols receptor LXR-alpha (Homo sapiens) (UniProt Q13133). The test is described as follows: ATG_LXRa_TRANS: Attagene TRANS-FACTORIAL HepG2 Assay for human Liver X Receptor alpha (LXRa) (AID 2282980). The following applies: HepG2 Attagene TRANS reporter, LXRa transactivation. Summed up:
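In this multiplexed TRANS system, compounds act on HepG2 cells carrying GAL4-UAS reporter units and a receptor-GAL4 fusion for 24 h. Induced reporter RNA is amplified, fluorescently labelled and sized by capillary electrophoresis, with DMSO as baseline.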

Test [2] concerns the target Oxysterols receptor LXR-beta (Homo sapiens) (UniProt P55055). The test is described as follows: ATG_LXRb_TRANS: Attagene TRANS-FACTORIAL HepG2 Assay for human Liver X Receptor beta (LXRb) (AID 2282981). The following applies: HepG2 Attagene TRANS GAL4-LXRb reporter, mRNA. Summed up:
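HepG2 cells transiently transfected with GAL4-UAS reporter units for chimeric NR-Gal4 proteins, dosed for 24 h. Reporter transcripts measured by RT-PCR and capillary electrophoresis; gain-of-signal fitting relative to DMSO.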

The target in test [3] is Hepatocyte nuclear factor 4-alpha (Homo sapiens) (UniProt P41235). Nature of the test: ATG_HNF4a_TRANS: Attagene TRANS-FACTORIAL HepG2 Assay for human Hepatocyte Nuclear Factor 4 alpha (HNF4a) (AID 2282982). The following applies: HepG2 HNF4a transactivation reporter, mRNA readout. Summed up: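 HepG2 cells transiently transfected with HNF4a-Gal4 chimera and GAL4-UAS reporter units, dosed for 24 h. Reporter mRNA measured by RT-PCR, fluorescent primer extension and capillary electrophoresis; gain-of-signal fitted relative to DMSO.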

Test [4] is described as follows: ATG_M_32_TRANS: Attagene TRANS-FACTORIAL HepG2 Assay for M32 Transcription Factor (Internal Marker) (AID 2282984).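 Also: transcript level of a background control reporter unit measured by RT-PCR and capillary electrophoresis.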 To be noted: HepG2 Attagene TRANS M32 internal marker reporter. In short, it runs like this: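 HepG2 cells transiently transfected with GAL4-UAS reporter units, dosed for 24 hours. Reporter mRNA quantified by RT-PCR, 6-FAM labelling, HpaI digestion and capillary electrophoresis; internal-marker signal fitted upward relative to DMSO.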

Test [5] has as its target Nuclear receptor subfamily 4 group A member 2 (Homo sapiens) (UniProt P43354). The test is described as follows: ATG_NURR1_TRANS: Attagene TRANS-FACTORIAL HepG2 Assay for human Nuclear Receptor Related Protein 1 (NURR1) (AID 2282985). The following applies: HepG2 Attagene TRANS reporter, mRNA readout. Summed up:
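HepG2 cells transiently transfected with NURR1-Gal4 chimera and GAL4-UAS reporter units; after 24 hr compound exposure, reporter mRNA quantified by RT-PCR and capillary electrophoresis; gain of signal fitted against DMSO.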

For test [6], the target named is Transcriptional activator Myb (Homo sapiens) (UniProt P10242). The test is described as follows: ATG_Myb_CIS: Attagene CIS-FACTORIAL HepG2 Assay for human Myeloblastosis (Myb) Proto-Oncogene Transcription Factor (AID 2282986; active = hit-call score of the fitted dose curve at least 0.9, where 1 is the maximum; inactive = score below 0.9). To be noted: HepG2 Attagene CIS-FACTORIAL Myb reporter transcription; actives raise or lower the signal. In short, it runs like this:
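Transiently transfected HepG2 cells carrying a multiplexed cis-promoter reporter set report endogenous Myb activity after 24 h compound exposure. Reporter mRNA is read by RT-PCR with capillary electrophoresis of fluorescent products, fitted bidirectionally against DMSO.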

For test [7], the target named is Nuclear respiratory factor 1 (Homo sapiens) (UniProt Q16656). The test is described as follows: ATG_NRF1_CIS: Attagene CIS-FACTORIAL HepG2 Assay for human Nuclear Respiratory Factor 1 (NRF1) Orphan Gene (AID 2282987; active = hit-call score of the fitted dose curve at least 0.9, where 1 is the maximum; inactive = score below 0.9). The following applies: HepG2 NRF1 cis-element reporter, Attagene multiplex; actives raise or lower the signal. In short, it runs like this: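 HepG2 cells transiently transfected with multiple cis-regulated reporter units, exposed 24 h. Reporter mRNAs measured by RT-PCR, fluorescent labelling, HpaI digestion and capillary electrophoresis; bidirectional fitting against DMSO.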

Test [8] can be described thus: ATG_NFI_CIS: Attagene CIS-FACTORIAL HepG2 Assay for human Nuclear Factor I (NFI) (AID 2282989; active = hit-call score of the fitted dose curve at least 0.9, where 1 is the maximum; inactive = score below 0.9). To be noted: HepG2 cis-regulatory reporter, NFI response element transcription; actives raise or lower the signal. Summed up: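 Transient MRTU transfection of HepG2 → 24 h chemical dosing → total RNA, oligo(dT) RT → PCR, 6-FAM primer extension, HpaI cut → capillary electrophoresis. Endpoint fitted bidirectionally relative to DMSO.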

In test [9] the target is Bile acid receptor (Homo sapiens) (UniProt Q96RI1). Nature of the test: ATG_FXR_TRANS: Attagene TRANS-FACTORIAL HepG2 Assay for Farnesoid X Receptor (FXR) (AID 2282979).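 Also: hits raise reporter mRNA above DMSO so AC50 marks FXR activation.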 To be noted: HepG2 Attagene TRANS FXR-GAL4 reporter transcription. Summed up: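 After 24 h chemical treatment of transfected HepG2 cells, GAL4-UAS reporter transcripts driven by an exogenous FXR-GAL4 fusion were measured by RT-PCR and capillary electrophoresis. Increases over DMSO were fitted.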

Test [10] can be described thus: ATG_M_06_TRANS: Attagene TRANS-FACTORIAL HepG2 Assay for M06 Transcription Factor (Internal Marker) (AID 2282983).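 Also: reporter transcript level by RT-PCR then capillary electrophoresis fluorescence.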 To be noted: HepG2 Attagene TRANS M06 internal marker reporter. Summed up: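 Internal-marker background readout from a multiplexed TRANS reporter system in HepG2; 24 h dosing; mRNA induction quantified by RT-PCR plus capillary electrophoresis fluorescence; DMSO as negative control and baseline.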

Results filed as inconclusive are left out. Activity calls are given as the source filed them. The calls were made as follows, unless noted: active = hit-call score of the fitted dose curve at least 0.9, where 1 is the maximum; inconclusive = response in the unintended direction; inactive = score below 0.9.

Sequence of Hepatocyte nuclear factor 4-alpha (Homo sapiens) (P41235 whole entry, looked up, the tested form may be a part): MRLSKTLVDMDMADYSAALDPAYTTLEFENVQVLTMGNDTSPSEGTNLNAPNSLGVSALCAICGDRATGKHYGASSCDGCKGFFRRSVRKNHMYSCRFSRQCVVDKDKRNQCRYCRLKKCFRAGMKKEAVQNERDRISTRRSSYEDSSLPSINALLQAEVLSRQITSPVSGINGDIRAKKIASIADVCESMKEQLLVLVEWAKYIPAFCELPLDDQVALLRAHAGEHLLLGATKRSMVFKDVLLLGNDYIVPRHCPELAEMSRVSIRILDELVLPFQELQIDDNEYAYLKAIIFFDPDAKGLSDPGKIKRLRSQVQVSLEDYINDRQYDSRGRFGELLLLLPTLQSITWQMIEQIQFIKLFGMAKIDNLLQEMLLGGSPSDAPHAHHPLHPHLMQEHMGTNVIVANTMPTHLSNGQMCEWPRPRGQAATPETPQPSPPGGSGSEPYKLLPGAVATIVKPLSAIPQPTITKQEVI
Sequence of Oxysterols receptor LXR-beta (Homo sapiens) (P55055 whole entry, looked up, the tested form may be a part): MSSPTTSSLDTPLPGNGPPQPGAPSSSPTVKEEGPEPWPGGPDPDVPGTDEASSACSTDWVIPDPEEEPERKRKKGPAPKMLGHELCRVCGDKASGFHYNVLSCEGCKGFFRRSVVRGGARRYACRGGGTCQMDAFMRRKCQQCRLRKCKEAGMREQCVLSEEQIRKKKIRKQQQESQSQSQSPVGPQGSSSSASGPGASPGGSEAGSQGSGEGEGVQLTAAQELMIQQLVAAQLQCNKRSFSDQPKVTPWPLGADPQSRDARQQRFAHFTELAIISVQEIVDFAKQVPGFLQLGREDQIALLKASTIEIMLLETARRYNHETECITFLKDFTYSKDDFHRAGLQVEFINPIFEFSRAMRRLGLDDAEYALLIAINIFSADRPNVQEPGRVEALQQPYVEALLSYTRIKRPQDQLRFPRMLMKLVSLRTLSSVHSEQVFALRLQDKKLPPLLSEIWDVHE
Sequence of Nuclear receptor subfamily 4 group A member 2 (Homo sapiens) (P43354 whole entry, looked up, the tested form may be a part): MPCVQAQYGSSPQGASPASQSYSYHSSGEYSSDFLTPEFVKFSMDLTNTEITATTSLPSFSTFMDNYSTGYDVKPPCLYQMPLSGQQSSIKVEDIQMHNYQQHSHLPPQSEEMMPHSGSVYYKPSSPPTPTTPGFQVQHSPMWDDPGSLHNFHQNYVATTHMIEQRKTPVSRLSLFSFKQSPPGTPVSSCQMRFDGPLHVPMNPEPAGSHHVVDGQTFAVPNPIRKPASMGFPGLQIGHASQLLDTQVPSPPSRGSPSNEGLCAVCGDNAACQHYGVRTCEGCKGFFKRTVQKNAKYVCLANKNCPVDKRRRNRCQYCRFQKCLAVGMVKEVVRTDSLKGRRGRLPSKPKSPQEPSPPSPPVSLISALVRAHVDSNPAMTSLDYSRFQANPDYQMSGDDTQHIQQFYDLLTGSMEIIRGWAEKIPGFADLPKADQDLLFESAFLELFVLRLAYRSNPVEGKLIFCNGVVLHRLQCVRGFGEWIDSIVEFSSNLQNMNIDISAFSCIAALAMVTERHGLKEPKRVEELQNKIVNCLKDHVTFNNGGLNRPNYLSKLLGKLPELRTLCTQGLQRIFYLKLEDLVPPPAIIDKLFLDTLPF
Sequence of Bile acid receptor (Homo sapiens) (Q96RI1 whole entry, looked up, the tested form may be a part): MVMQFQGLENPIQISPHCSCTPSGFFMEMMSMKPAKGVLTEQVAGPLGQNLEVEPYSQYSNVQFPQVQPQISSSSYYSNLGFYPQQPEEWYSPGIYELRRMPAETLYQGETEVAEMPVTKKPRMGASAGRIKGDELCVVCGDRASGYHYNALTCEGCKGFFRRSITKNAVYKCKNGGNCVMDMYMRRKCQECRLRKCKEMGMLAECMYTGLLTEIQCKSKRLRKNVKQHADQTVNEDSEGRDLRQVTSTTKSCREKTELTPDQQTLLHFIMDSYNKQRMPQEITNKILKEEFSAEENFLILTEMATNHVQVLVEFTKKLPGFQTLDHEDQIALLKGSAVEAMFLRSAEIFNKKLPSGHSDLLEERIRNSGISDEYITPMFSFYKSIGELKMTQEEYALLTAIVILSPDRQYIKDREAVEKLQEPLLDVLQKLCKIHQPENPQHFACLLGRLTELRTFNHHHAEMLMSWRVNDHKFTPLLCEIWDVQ
Sequence of Oxysterols receptor LXR-alpha (Homo sapiens) (Q13133 whole entry, looked up, the tested form may be a part): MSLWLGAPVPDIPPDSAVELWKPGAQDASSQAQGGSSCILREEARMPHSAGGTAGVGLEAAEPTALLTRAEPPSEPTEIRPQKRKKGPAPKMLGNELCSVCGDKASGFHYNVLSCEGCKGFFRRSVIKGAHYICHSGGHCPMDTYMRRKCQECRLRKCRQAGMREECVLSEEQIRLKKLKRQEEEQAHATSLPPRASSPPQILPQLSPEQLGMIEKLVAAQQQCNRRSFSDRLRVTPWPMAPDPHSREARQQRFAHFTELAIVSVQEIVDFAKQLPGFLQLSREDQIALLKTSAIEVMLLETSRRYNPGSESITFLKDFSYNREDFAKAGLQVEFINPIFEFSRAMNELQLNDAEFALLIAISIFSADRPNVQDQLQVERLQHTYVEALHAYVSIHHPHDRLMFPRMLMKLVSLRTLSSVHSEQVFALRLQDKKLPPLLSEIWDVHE
Sequence of Nuclear respiratory factor 1 (Homo sapiens) (Q16656 whole entry, looked up): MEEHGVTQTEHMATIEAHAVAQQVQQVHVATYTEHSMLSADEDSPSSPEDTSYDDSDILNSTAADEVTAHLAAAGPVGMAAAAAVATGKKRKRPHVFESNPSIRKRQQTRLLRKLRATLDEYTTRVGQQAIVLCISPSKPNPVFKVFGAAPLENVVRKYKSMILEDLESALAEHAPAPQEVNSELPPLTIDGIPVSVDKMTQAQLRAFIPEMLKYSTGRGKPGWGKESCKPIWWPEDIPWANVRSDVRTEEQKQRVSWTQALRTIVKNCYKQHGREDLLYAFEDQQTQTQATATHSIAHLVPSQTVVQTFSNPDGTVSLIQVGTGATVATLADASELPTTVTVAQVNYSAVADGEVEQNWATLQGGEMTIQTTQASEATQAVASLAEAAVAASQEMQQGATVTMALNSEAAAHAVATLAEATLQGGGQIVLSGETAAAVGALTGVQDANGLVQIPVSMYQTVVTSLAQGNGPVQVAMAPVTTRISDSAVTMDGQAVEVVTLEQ
Sequence of Transcriptional activator Myb (Homo sapiens) (P10242 whole entry, looked up): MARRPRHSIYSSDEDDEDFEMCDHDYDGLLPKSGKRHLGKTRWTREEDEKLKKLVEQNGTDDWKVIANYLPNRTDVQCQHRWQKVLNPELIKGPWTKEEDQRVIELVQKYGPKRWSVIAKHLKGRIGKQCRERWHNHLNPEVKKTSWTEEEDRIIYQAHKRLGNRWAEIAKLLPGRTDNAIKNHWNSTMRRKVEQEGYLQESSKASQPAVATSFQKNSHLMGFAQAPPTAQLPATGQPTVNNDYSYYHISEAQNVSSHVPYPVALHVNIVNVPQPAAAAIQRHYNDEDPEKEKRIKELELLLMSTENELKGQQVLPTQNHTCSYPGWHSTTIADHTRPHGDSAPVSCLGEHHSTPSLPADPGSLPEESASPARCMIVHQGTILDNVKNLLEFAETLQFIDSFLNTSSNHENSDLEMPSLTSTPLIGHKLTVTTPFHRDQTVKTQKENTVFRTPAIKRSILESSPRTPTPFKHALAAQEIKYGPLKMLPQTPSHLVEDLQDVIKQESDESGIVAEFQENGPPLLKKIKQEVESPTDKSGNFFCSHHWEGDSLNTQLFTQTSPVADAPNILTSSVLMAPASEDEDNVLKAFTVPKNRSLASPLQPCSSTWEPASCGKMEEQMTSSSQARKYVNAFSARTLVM

For `CCCN(C1CCN(C(=O)C2CCNCC2)CC1)[C@@H]1CCc2ccc(OC)cc2C1`, the compound was classed as inactive in test [1], in [2], in [3], in [4], in [5] and in test [6]. In addition, the outcome in test [7] and in test [8] was inactive.

In the case of `Cc1c(-c2cccnc2)c2ccccc2n1CCCCC(=O)O`, the result in test [9], in test [2], in test [6], in test [7] and in test [8] was inactive.

`CC(C)=CCC/C(C)=C\CO`: the outcome in test [9], in test [2], in [10], in test [4], in test [5] and in [6] was inactive. The compound was classed as inactive in test [7] and in [8].

In the case of `CC(C)c1cccc(C(C)C)c1N1C(=O)c2ccc(O)cc2C1=O`, the AC50 (usually the midpoint of the concentration-response curve, whichever way the signal moves) in [9] was 19.8 µM (active); in [7], 152 µM (active); in test [8], 62.9 µM (active). Also, the call in test [2], in test [4], in test [5] and in test [6] was inactive.

For the compound `CN(C)c1ccc(Cc2ccc(N(C)C)cc2)cc1`, the call in [9], in [2], in test [10], in [6] and in [7] was inactive. For the same compound, the AC50 in test [5] is 49.1 µM (active); in test [8] it was 180 µM (active).

As to `C1=CCCC=CCCC=CCC1`, the result in test [9], in test [10], in test [6], in test [7] and in test [8] was inactive.

Regarding `COc1ccc2sc(C(=O)Nc3nnn[nH]3)c(OC(C)C)c2c1`, the outcome in test [9], in [10], in test [4], in [5], in test [6] and in [7] was inactive. In addition, the outcome in test [8] was inactive.

Take `CNCc1ccc(NC(=O)c2c[nH]c3c2C(=O)CCC3)cc1`: the compound was classed as inactive in test [1], in test [2], in test [3], in test [10], in test [4] and in test [5]. In addition, the compound was classed as inactive in test [6], in [7] and in [8].

Turning to `Oc1ccc2c(c1)-c1ccccc1C2`, the compound was called inactive in [9], in test [3], in test [10], in [4], in [6] and in test [7]. In [8], the AC50 is 37.9 µM (active).

Consider `C1N2CN3CN1CN(C2)C3`, for which the result in test [1], in [2], in test [3], in test [10], in test [5] and in test [6] was inactive. Moreover, the compound was called inactive in test [7] and in [8].

Consider `CCCCCCCCCCCCCCCO`, for which the compound was classed as inactive in test [9], in test [10], in [4], in test [6], in [7] and in test [8].

In the case of `COCCOc1cc2cc(C(=O)NC3CCN(C(C)C)CC3)n(CC(=O)Nc3ccc(Cl)cn3)c2cn1`, the outcome in test [9], in test [1], in [3], in test [10], in [4] and in test [6] was inactive. Moreover, the call in [7] and in test [8] was inactive.

Regarding `O=c1n(CC2CO2)c(=O)n(CC2CO2)c(=O)n1CC1CO1` (stereo not given), the call in test [1], in [2], in test [3], in [10], in test [5] and in [6] was inactive. The outcome in test [7] was inactive. Besides, the AC50 in test [8] is 47 µM (active).

Take `Nc1cccc(N)c1`: the compound was called inactive in test [9], in [2], in test [10], in [5], in test [6] and in [7]. In addition, the call in test [8] was inactive.

As to `Cc1[nH]cnc1C[C@H]1CCc2c(C)c3ccccc3n2C1=O`, the compound was classed as inactive in [9], in test [1], in test [2], in [10], in test [4] and in test [5]. Moreover, the compound was classed as inactive in [6] and in test [8]. Also, the AC50 in [7] is 13.1 µM (active).

Consider `CCCCC(CC)COC(=O)c1ccc(C(=O)OCC(CC)CCCC)cc1` (stereo not given), for which the result in test [9], in test [1], in [3], in test [10], in test [6] and in test [7] was inactive. The compound was called inactive in test [8].

In the case of `O=C1CCCCCN1`, the outcome in test [9], in [1], in test [2], in [10], in [5] and in [6] was inactive. Further, the compound was classed as inactive in test [7] and in test [8].

Turning to `CCOc1cccc(-n2cc(C(=O)N3CCN(c4cc(C(=O)O)c5ccccc5c4)CC3)nc2-c2ccc(C)cc2)c1`, the result in [9], in test [10], in test [4] and in [8] was inactive. For the same compound, the AC50 was 45 µM (active) in test [5], 152 µM (active) in test [6] and 22.7 µM (active) in test [7].

For `COc1cccc(-c2ccc(/C=C\CN3CCCCCC3)cc2Cl)c1`, the compound was called inactive in test [9], in test [1], in test [2], in [3], in test [10] and in test [5]. For the same compound, the call in [6], in [7] and in test [8] was inactive.
